Here are results for six molecules from PubChem BioAssay (EPA / NIEHS).

Read-out in experiment [1]: Vascular endothelial growth factor receptor 2 (Homo sapiens) (UniProt P35968)
Put plainly: BSK_4H_VEGFRII: BioMAP Diversity Plus: 4H Assay for Vascular endothelial growth factor receptor 2 (VEGFR2) Biomarker Activity (AID 2283031).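 For AC50: cell-surface VEGFR2 protein level quantified by ELISA.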 The note with it: primary human endothelial cells (HUVEC); actives raise or lower the signal. Summed up:
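HUVEC (human primary), 4H system; 24 h post-dose; VEGFRII by ELISA; bidirectional curve fit vs DMSO baseline; gain or loss of signal scored.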

Read-out in experiment [2]: Human Leukocyte Antigen - DR isotype (HLADR), HLA-DRA (gene 3122)
Put plainly: BSK_BE3C_HLADR: BioMAP Diversity Plus: BE3C Assay for Human Leukocyte Antigen - DR isotype (HLADR) Biomarker Activity (AID 2283032). The note with it: primary human bronchial epithelial cells; actives raise or lower the signal. Summed up: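 Signal came from an ELISA for HLA-DR in human bronchial epithelial primary cells harvested 24 h after treatment; gain- and loss-of-signal fitting used DMSO controls as reference.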

Read-out in experiment [3]: Vascular cell adhesion molecule 1 (VCAM1), VCAM1 (gene 7412)
Put plainly: BSK_4H_VCAM1: BioMAP Diversity Plus: 4H Assay for Vascular cell adhesion molecule 1 (VCAM1) Biomarker Activity (AID 2283033).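 For outcome: cell-surface VCAM-1 protein measured by ELISA.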 The conditions noted are these: primary human endothelial cells (HUVEC); actives raise or lower the signal. Summed up:
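Endpoint derived from bidirectional fitting against DMSO controls of VCAM-1 ELISA signal in umbilical vein endothelial cells sampled at 24 h following treatment.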

Read-out in experiment [4]: Interferon-gamma inducible Protein 10 (IP10), CXCL10 (gene 3627)
Put plainly: BSK_BE3C_IP10: BioMAP Diversity Plus: BE3C Assay for Interferon-gamma inducible Protein 10 (IP10) Biomarker Activity (AID 2283034). The note with it: primary human bronchial epithelial cells; actives raise or lower the signal. Summed up:
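Using primary human bronchial epithelial cultures, the assay captures IP-10 by ELISA one day (24 h) after exposure. Parallel SRB staining of total protein flags overt cytotoxicity. Fits run bidirectionally relative to DMSO.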

Read-out in experiment [5]: Monokine induced gamma interferon (MIG), CXCL9 (gene 4283)
Put plainly: BSK_BE3C_MIG: BioMAP Diversity Plus: BE3C Assay for Monokine induced gamma interferon (MIG) Biomarker Activity (AID 2283035).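 For outcome: MIG protein measured by ELISA in BE3C cultures after 24 h of dosing.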 The conditions noted are these: primary human bronchial epithelial cells; actives raise or lower the signal. Summed up:
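MIG level was determined by ELISA after 24 h chemical treatment of primary human bronchial epithelial cells. Values were fitted bidirectionally with DMSO as the negative control and activity baseline.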

Read-out in experiment [6]: Transforming growth factor beta 1 (TGFb1), TGFB1 (gene 7040)
Put plainly: BSK_BE3C_TGFb1: BioMAP Diversity Plus: BE3C Assay for Transforming growth factor beta 1 (TGFb1) Biomarker Activity (AID 2283036;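 for outcome: TGF-b1 protein level measured by ELISA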). The note with it: primary human bronchial epithelial cells; actives raise or lower the signal. Summed up: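 In this human primary bronchial epithelial system, an ELISA quantified TGF-b1 one day after dosing. Endpoint changes in either direction were fitted relative to DMSO.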

Read-out in experiment [7]: Plasminogen activator inhibitor-1 (PAI1), SERPINE1 (gene 5054)
Put plainly: BSK_BE3C_PAI1: BioMAP Diversity Plus: BE3C Assay for Plasminogen activator inhibitor-1 (PAI1) Biomarker Activity (AID 2283037). The note with it: primary human bronchial epithelial cells; actives raise or lower the signal. Summed up:
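PAI-1 biomarker levels in treated human bronchial epithelial cells are determined by ELISA at 24 h. Both increases and decreases relative to DMSO are fitted.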

Read-out in experiment [8]: urokinase plasminogen activator (uPA), PLAU (gene 5328)
Put plainly: BSK_BE3C_uPA: BioMAP Diversity Plus: BE3C Assay for urokinase plasminogen activator (uPA) Biomarker Activity (AID 2283038).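 Note: uPA protein level quantified by ELISA in cell cultures; uPA read one day after compound addition.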 The conditions noted are these: primary human bronchial epithelial cells; actives raise or lower the signal. The procedure, abridged:
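ELISA read-out of uPA in human lung primary bronchial epithelial cultures, 24 h post-dosing. Gain or loss of signal fitted bidirectionally relative to DMSO baseline; cytotoxicity checked in parallel cultures via SRB total protein stain.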

Read-out in experiment [9]: Urokinase-type plasminogen activator receptor (uPAR), PLAUR (gene 5329)
Put plainly: BSK_BE3C_uPAR: BioMAP Diversity Plus: BE3C Assay for Urokinase-type plasminogen activator receptor (uPAR) Biomarker Activity (AID 2283039).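 Note: uPAR protein level measured by ELISA on the cells; cells exposed to compound for one day before measurement.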 The note with it: primary human bronchial epithelial cells; actives raise or lower the signal. Summed up: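 A uPAR ELISA serves as the readout, taken 24 h after treating primary human bronchial epithelial cells. Responses in either direction are fitted against DMSO, which defines baseline activity.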

Read-out in experiment [10]: Interleukin-6 (IL6), IL6 (gene 3569)
Put plainly: BSK_CASM3C_IL6: BioMAP Diversity Plus: CASM3C Assay for Interleukin-6 (IL6) Biomarker Activity for (AID 2283040). The conditions noted are these: primary human coronary artery smooth muscle cells; actives raise or lower the signal.

Read-out in experiment [11]: Tissue plasminogen activator (tPA), PLAT (gene 5327)
Put plainly: BSK_BE3C_tPA: BioMAP Diversity Plus: BE3C Assay for Tissue plasminogen activator (tPA) Biomarker Activity (AID 2283041).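 Note: tPA level quantified by ELISA one day after compound addition.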 The conditions noted are these: primary human bronchial epithelial cells; actives raise or lower the signal. Summed up:
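Bidirectional curve fitting relative to DMSO defined activity, with tPA detected by ELISA in chemically treated human bronchial epithelial primary cells at 24 hours.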

Read-out in experiment [12]: Interleukin-8 (IL8), CXCL8 (gene 3576)
Put plainly: BSK_CASM3C_IL8: BioMAP Diversity Plus: CASM3C Assay for Interleukin-8 (IL8) Biomarker Activity (AID 2283042).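 Note: IL-8 protein level quantified by ELISA.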 The conditions noted are these: primary human coronary artery smooth muscle cells; actives raise or lower the signal.

Read-out in experiment [13]: Human Leukocyte Antigen - DR isotype (HLADR), HLA-DRA (gene 3122)
Put plainly: BSK_CASM3C_HLADR: BioMAP Diversity Plus: CASM3C Assay for Human Leukocyte Antigen - DR isotype (HLADR) Biomarker Activity (AID 2283043).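 Note: cell-surface HLA-DR protein level quantified by ELISA.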 The conditions noted are these: primary human coronary artery smooth muscle cells; actives raise or lower the signal.

Read-out in experiment [14]: Macrophage colony-stimulating factor (MCSF), CSF1 (gene 1435)
Put plainly: BSK_CASM3C_MCSF: BioMAP Diversity Plus: CASM3C Assay for Macrophage colony-stimulating factor (MCSF) Biomarker Activity (AID 2283044).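 Note: M-CSF protein amount quantified by ELISA after 24 h exposure.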 The note with it: primary human coronary artery smooth muscle cells; actives raise or lower the signal.

Read-out in experiment [15]: Low-density lipoprotein receptor (LDLR), LDLR (gene 3949)
Put plainly: BSK_CASM3C_LDLR: BioMAP Diversity Plus: CASM3C Assay for Low-density lipoprotein receptor (LDLR) Biomarker Activity (AID 2283045).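 Note: LDLR protein level on the cell surface quantified by ELISA.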 The note with it: primary human coronary artery smooth muscle cells; actives raise or lower the signal.

Read-out in experiment [16]: Monocyte Chemoattractant Protein-1 (MCP1), CCL2 (gene 6347)
Put plainly: BSK_CASM3C_MCP1: BioMAP Diversity Plus: CASM3C Assay for Monocyte Chemoattractant Protein-1 (MCP1) Biomarker Activity (AID 2283046).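 Note: MCP-1 level quantified by ELISA 24 h after dosing.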 The conditions noted are these: primary human coronary artery smooth muscle cells; actives raise or lower the signal.

A short description of experiment [17]: BSK_CASM3C_Proliferation: Cell Proliferation Assessment in the BioMAP Diversity Plus: CASM3C Assay (AID 2283047).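 Note: sulforhodamine B total protein stain as relative cell number at 560 nm; sub-confluent cells exposed 48 h before staining; fitted both ways against DMSO so gain or loss of cell number.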 The note with it: primary human coronary artery smooth muscle cells.
Read-out in experiment [18]: Monokine induced gamma interferon (MIG), CXCL9 (gene 4283)
Put plainly: BSK_CASM3C_MIG: BioMAP Diversity Plus: CASM3C Assay for Monokine induced gamma interferon (MIG) Biomarker Activity (AID 2283048).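 Note: MIG protein level measured by ELISA.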 The note with it: primary human coronary artery smooth muscle cells; actives raise or lower the signal.

Read-out in experiment [19]: serum amyloid A (SAA), SAA1 (gene 6288)
Put plainly: BSK_CASM3C_SAA: BioMAP Diversity Plus: CASM3C Assay for serum amyloid A (SAA) Biomarker Activity (AID 2283049).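 Note: SAA protein level quantified by ELISA.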 The note with it: primary human coronary artery smooth muscle cells; actives raise or lower the signal.

A short description of experiment [20]: BSK_CASM3C_SRB: Viability Assessment in the BioMAP Diversity Plus: CASM3C Assay (AID 2283050).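 Note: cells exposed to compound for 24 h.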 The note with it: primary human coronary artery smooth muscle cells.

Structures are written as SMILES. Several values for one entry are separate records, joined by “and”; a condition that tells them apart may be missing. Equal values may be shown once. A structure can be active in one record and inactive in another. Activity calls are given as the source filed them. Rule for the calls: active = hit-call score of the fitted dose curve at least 0.9, where 1 is the maximum; inactive = score below 0.9.

`OCC1CO1` (stereo not given): the outcome in experiment [1], in experiment [2], in experiment [3], in experiment [4], in experiment [5] and in [6] was inactive. Besides, the outcome in [7], in [8], in experiment [9], in experiment [10], in experiment [11] and in experiment [12] was inactive. Moreover, the result in [13], in [14], in experiment [15], in experiment [16], in experiment [17] and in experiment [18] was inactive. In addition, the result in [19] and in experiment [20] was inactive.

`CCOS(=O)(=O)OCC`: the result in experiment [1], in experiment [2], in experiment [3], in experiment [4], in experiment [5] and in experiment [6] was inactive. Further, the result in experiment [7], in experiment [8], in experiment [9], in [10], in [11] and in [12] was inactive. Moreover, the result in experiment [13], in [14], in experiment [15], in experiment [16], in experiment [17] and in [18] was inactive. Further, the result in experiment [19] and in experiment [20] was inactive.

As to `OCC(F)(F)OC(F)(F)C(F)(F)OC(F)(F)C(F)(F)OC(F)(F)F`, the AC50 is 42.9 µM (active) in experiment [1]; 48.6 µM (active) in experiment [13]; 17.5 µM (active) in [14]; 47.3 µM (active) in experiment [16]; 18.7 µM (active) and 28.5 µM (active) in experiment [17]; 30 µM (active) in experiment [18]. Also, the AC50 was 35 µM (active) in experiment [19]; 32.9 µM (active) and 44.3 µM (active) in experiment [20]. Also, the outcome in [1], in experiment [2], in [3], in experiment [4], in experiment [5] and in experiment [7] was inactive. The outcome in experiment [8], in experiment [9], in experiment [10], in experiment [11], in [12] and in experiment [13] was inactive. In addition, the outcome in [14], in experiment [15], in experiment [16], in experiment [18] and in [19] was inactive.

For `CC(Cl)CN(C)C` (stereo not given), the result in experiment [1], in experiment [2], in [3], in experiment [4], in experiment [5] and in experiment [6] was inactive. Further, the outcome in [7], in [8], in experiment [9], in [10], in experiment [11] and in experiment [12] was inactive. Moreover, the outcome in experiment [13], in experiment [14], in [15], in experiment [16], in [17] and in experiment [18] was inactive. In addition, the outcome in [19] and in experiment [20] was inactive.

Turning to `ClC1=C(Cl)C2(Cl)C3C(Cl)C(Cl)CC3C1(Cl)C2(Cl)Cl` (stereo not given), the half-maximal activity concentration (AC50) in experiment [1] is 30.3 µM (active); in experiment [2] it was 15.2 µM (active); in experiment [3] it was 27.3 µM (active); in [4], 34.9 µM (active); in [5], 30.6 µM (active); in experiment [6], 9.17 µM (active). Also, the half-maximal activity concentration (AC50) in experiment [7] was 36.1 µM (active); in experiment [13], 20 µM (active); in [17] it was 31.1 µM (active); in experiment [19] it was 20 µM (active); in experiment [20] it was 33.9 µM (active). Further, the outcome in experiment [8], in [9], in experiment [10], in experiment [11], in [12] and in [14] was inactive. The outcome in experiment [15], in experiment [16] and in experiment [18] was inactive.

On to `N#Cc1cc([N+](=O)[O-])ccc1N`, for which the outcome in experiment [1], in experiment [2], in experiment [3], in experiment [4], in [5] and in [6] was inactive. Further, the result in experiment [7], in [8], in experiment [9], in experiment [10], in [11] and in experiment [12] was inactive. Also, the result in experiment [13], in experiment [14], in [15], in experiment [16], in experiment [17] and in experiment [18] was inactive. Also, the result in experiment [19] and in [20] was inactive.
